Test results as given in paper PMC4552634, “A New Set of Chemical Starting Points with Plasmodium falciparum Transmission-Blocking Potential for Antimalarial Drug Discovery” (PLoS ONE, 2015).
The campaign covered roughly 13,000 compounds. About 3,200 (25%) showed an effect of 50% or more. The list shows a part of the results.

These molecules were tested on P. falciparum stage V gametocytes. Details: 48 h, 5 µM; inhibitor.
Design: BacTiter-Glo ATP luminescence viability of purified stage V gametocytes in 384-well plates, per cent inhibition versus DMSO

Compound | % Inhibition [%]
Cc1csc(-c2nc(NCc3cccnc3)ncc2-c2ccsc2)n1 [TCMDC-124841] | 9.704
O=C(/C=C/c1ccc(Cl)c(Cl)c1)NCCCCCN1CC[C@H](NC(=O)c2ccc3c(c2)OCO3)C1 [TCMDC-139563] | 17.23
CC(C)C[C@@H](/C=N/N1CCNC1=O)NC(=O)[C@H](CC(C)C)NC(=O)c1ccc(OCCN2CCOCC2)cc1 [TCMDC-136227] | 6.84
Cc1ccc(C(=O)Nc2ccnc(N(C)C3CCN(Cc4cccc(O)c4)CC3)c2)cn1 [TCMDC-134967] | -0.6383
O=C(/C=C/c1ccc(Cl)c(Cl)c1)NCCCCCN1CCC(c2c[nH]c3cc(O)ccc23)CC1 [TCMDC-139282] | 10.47
COCCNCc1cccc(-c2ccc(CN(C(=O)Nc3ccccc3)C3CCN(Cc4ccccc4)CC3)cc2)c1 [TCMDC-140599] | 105.4
CCCc1cc(Cc2cnc(N)nc2N)cc(CCC)c1O [TCMDC-137695] | -57.47
CCn1c(Sc2ccc(C#N)c([N+](=O)[O-])c2)nnc1-c1cc(OC)cc(OC)c1 [TCMDC-135587] | 21.42
COc1ccc(CNC2Cc3ccccc3C2)cc1-c1ccc(S(=O)(=O)NCCN2CCCC2)s1 [TCMDC-132258] | 106.2
CC[C@H]1CN(Cc2ccco2)CC[C@H]1CCCc1ccnc2ccc(O)cc12 [TCMDC-140336] | 6.613
Cc1cc(NC(=O)c2cc(Br)ccc2Cl)n(-c2nc(C)c(C)c(=O)[nH]2)n1 [TCMDC-124938] | 58.54
O=C(Nc1ccc2c(c1)CCCN2S(=O)(=O)c1cccs1)c1cc([N+](=O)[O-])ccc1Cl [TCMDC-125153] | 96.55
Cl.Nc1ccnc2ccc(OCCCCCCc3ccccc3)cc12 [TCMDC-139072] | -2.454
CCCC1(NC[C@@H](O)[C@H](Cc2ccccc2)NC(=O)c2cc(NCC)cc(N3CCCCS3(=O)=O)c2)CCCCC1 [TCMDC-135262] | 28.65
CC[C@H]1CN2CC[C@@H]1C[C@H]2[C@H](O)c1cc(-c2cccnc2)nc2ccc(OC)cc12 [TCMDC-141335] | -21.27
CN(CC1CCC(NC(=O)/C=C/c2ccc(Cl)c(Cl)c2)CC1)C1CCC(c2c[nH]c3ccccc23)CC1 (stereo not drawn) [TCMDC-140213] | -15.26
COC(=O)C(C)NCC(=O)c1ccccc1 (stereo not drawn) [TCMDC-131767] | 45.43
O=c1cc(NCCCNCc2ccc(C(F)(F)F)c(F)c2)[nH]c2ccccc12 [TCMDC-139428] | -42.45
c1cc(CN2CCN(CCN3CCOCC3)CC2)cc(-c2cccc(-c3nc4ccccc4[nH]3)c2)c1 [TCMDC-133922] | -15.36
COc1cc2c(cc1NC(=O)CN1CCN(C(=O)c3ccco3)CC1)oc1ccccc12 [TCMDC-123712] | 37.25
CCCCc1cc(=O)oc2cc(C)cc(OCc3ccccc3F)c12 [TCMDC-125642] | 42.72
O=C(Nc1cccc(-c2nn3ccccc3c2-c2ccnc(Nc3cccc(F)c3)n2)c1)c1c(F)ccc(F)c1F [TCMDC-135844] | -56.6
CN1CCN(CCCN(Cc2ccc(-c3cccc(CNC4CCCC4)c3)cc2)C(=O)/C=C/c2ccccc2)CC1 [TCMDC-140547] | 114.1
O=C(CN1CCC2(CCC1=O)CC(=O)c1ccccc1O2)NCCN1CCOCC1 (stereo not drawn) [TCMDC-133148] | 11.41

Compound | % Inhibition [%]
CC(C)OCCCNC(=O)c1nc(-c2cccc(C(F)(F)F)c2)sc1C(C)C [TCMDC-133788] | 3.705
CCCC1(NC[C@@H](O)[C@H](Cc2ccccc2)NC(=O)c2cc(NCC)cc(N3CCCCS3(=O)=O)c2)CCC1 [TCMDC-135374] | 23.04
COc1ccc(CNC(=O)c2cnc3c(O)cccc3c2Nc2cccc(NC(=O)c3ccc(-c4ccccc4)cc3)c2)cc1.O=C(O)C(F)(F)F [TCMDC-139611] | 77.42
CC(CNC(=O)[C@H]1CNCCN1C(=O)CCCc1ccccc1)c1ccccc1 (stereo partly drawn) [TCMDC-141268] | 55.69
Cc1cc(N2CCC(C)CC2)nc2cc(O)ccc12 [TCMDC-124413] | -4.047
FC(F)(F)COc1c(CCNCCCCNCCc2ccc3ccccc3c2OCC(F)(F)F)ccc2ccccc12 [TCMDC-137169] | 119.3
CN1CCC(C(=O)Nc2ccc(-c3ccc(-c4nc5cc(C(F)(F)F)ccc5[nH]4)s3)cc2)CC1 [TCMDC-132183] | -1.127
O=C(Nc1cccc(Cl)c1Cl)NC1CCN(Cc2cccc(O)c2)CC1 [TCMDC-136485] | -12.42
FC(F)(F)COc1ccc2ccccc2c1CNCCCCCCNCc1c(OCC(F)(F)F)ccc2ccccc12 [TCMDC-137816] | 113.4
COc1ccc(C=NNc2cc(C)nc3ccc(OC)cc23)c(OC)c1 [TCMDC-123955] | 105.7
COc1cccc(CNC(=O)[C@H]2CNCCN2C(=O)CCCc2ccccc2)c1 [TCMDC-141271] | 37.6
Cc1cc(N[C@@H](CC(C)C)C(=O)NCCOc2ccccc2)nc(Nc2ccccc2)n1 [TCMDC-134741] | -17.47
CN(C)C(=S)N=Nc1c(O)[nH]c2ccccc12 [TCMDC-124262] | -39.06
Fc1ccc2nc(-c3cccc(-c4ccc(CN5CCN(c6ccncc6)CC5)cc4)c3)[nH]c2c1 [TCMDC-132918] | 89.6
Cc1cc(N[C@@H](CC(C)C)C(=O)NCc2cccc(F)c2)nc(Nc2ccccc2)n1 [TCMDC-134737] | -10.43
Cc1cc(-c2ccc(CNCc3ccc(F)cc3)cc2)ccc1S(=O)(=O)NCCN1CCCC1 [TCMDC-132291] | 38.43
CN(C)CCOc1ccc(NC(=O)NC(C)(C)c2nc(-c3ccc(Cl)c(O)c3)c(-c3ccncc3)[nH]2)cc1 [TCMDC-140744] | -34.41
CC(C)CCN1CCCN(Cc2ccc(C(=O)Nc3ccc(Cl)cc3)cc2)CC1 [TCMDC-136413] | 0.3374
O=C(/C=C/c1ccc(Cl)c(Cl)c1)NCCCCCN1CCC(NC(=S)Nc2ccc(F)cc2F)CC1 [TCMDC-135900] | 33.5
CN1CCN(c2ccc3nccc(CCN4CCC(NCc5ccc6c(n5)NC(=O)CO6)CC4)c3n2)CC1 [TCMDC-141580] | 8.776
COc1cc(CNCCCCCCNCc2cc(OC)c3ccccc3c2OC)c(OC)c2ccccc12 [TCMDC-137502] | 106.1
CCOc1cc(Cl)c(C(C)NC(=O)c2ccccc2)cc1OCC (stereo not drawn) [TCMDC-123744] | 73.45
COc1ccc(-c2nonc2NC(=O)c2ccc(C(C)(C)C)cc2)cc1OC [TCMDC-125404] | 42
NC(N)=NN=Cc1ccc2c(c1)Cc1ccccc1-2 [TCMDC-137360] | -2.51

Compound | % Inhibition [%]
COc1ccc2nc3cc(Cl)ccc3c(NCCCCN)c2c1 [TCMDC-137526] | 92.71
Cc1ccc2c(C3=CCN(CCCCC4(C)C(=O)Nc5ccccc54)CC3)c(C)[nH]c2c1 (stereo not drawn) [TCMDC-141006] | -63.83
CC(C)C1c2ccc(O)cc2CC2C(=O)N(C3CCCCC3)C(=O)N21 (stereo not drawn) [TCMDC-138120] | 28.46
CC1CN(C(=O)c2sc3ccccc3c2Cl)CC(C)O1 (stereo not drawn) [TCMDC-125225] | 2.721
Cc1cc2ccc(-c3cccc(CN)c3)cc2nc1N [TCMDC-137624] | 65.41
c1cc(-c2ccc(CN3CCCC3)cc2)cc(-c2nc3ccccc3[nH]2)c1 [TCMDC-133794] | 34.22
CN1CCC(NCc2cccc(-c3cccc(S(=O)(=O)NCc4ccccc4)c3)c2)CC1 [TCMDC-132377] | 104
O=C(Nc1ccc2c(c1)CCN(C1CCC1)CC2)c1ccc(-c2cn3ccccc3n2)cc1 [TCMDC-135460] | 75.27
Cn1nccc1C(=O)NCCNCc1cccc(-c2cccc(-c3nc4cc(C(F)(F)F)ccc4[nH]3)c2)c1.O=C(O)C(F)(F)F [TCMDC-133008] | 12.04
O=C(Nc1ccc(-c2nc3ccccc3[nH]2)cc1)c1cnc(Cl)c(Cl)c1 [TCMDC-125109] | -47.86
O=C(/C=C/c1ccc(Cl)c(Cl)c1)NC1C2CCC1CC(CN1CCC(c3c[nH]c4ccccc34)CC1)C2 (stereo not drawn) [TCMDC-139811] | 36.93
O=C(Nc1ccc(Cl)cc1)Nc1ccc(OCC(O)CN2CCCCC2)cc1 (stereo not drawn) [TCMDC-123519] | 4.072
C[C@H]1CN(Cc2cccc(-c3cc(CNC(=O)c4cccc(CN5CCN(C/C=C/c6ccccc6)CC5)c4)ccc3F)c2)CCN1 [TCMDC-136208] | 114.8
CN1CCN(Cc2ccc(-c3ccc4c(Nc5ccc(F)cc5Cl)ccnc4c3)o2)CC1 [TCMDC-138452] | 13.09
Cc1ccc(C(=O)Cn2nc(-c3ccc(C)c(S(=O)(=O)N4CCCC4)c3)ccc2=O)cc1 [TCMDC-124704] | -26.21
O=C(NCC1CCC1)c1cnc(Nc2cccc(Cl)c2)nc1N1CCC1 [TCMDC-135363] | 5.577
CCN(CC)c1ccccc1CNC(=O)c1cc(Cl)c(N)cc1OC [TCMDC-131416] | 17.92
Cc1cccc2[nH]c(-c3ccc(-c4ccc(NC(=O)C5CCN(C)CC5)cc4)cc3)nc12 [TCMDC-132182] | 81.12
CCCC(C)C(=O)N1CCOC(COCc2cccc(C(F)(F)F)c2)(c2ccc(Cl)cc2)C1 (stereo not drawn) [TCMDC-141953] | 24.89
Cc1cc(C)cc(OCC(O)CN(Cc2cc(Cl)cc(Cl)c2)C(=O)Nc2ccc([N+](=O)[O-])cc2)c1 (stereo not drawn) [TCMDC-141478] | -6.134
CCN(CC)CCON=Cc1cc(C)c2[nH]c3ccc(OCc4ccccc4)cc3c2c1C [TCMDC-132058] | -17.27
CCC(CC)CN1C(=O)C(c2ccccc2)(c2ccccc2)N=C1N [TCMDC-136491] | 13.18
C1=C(c2c[nH]c3ccccc23)CCN(Cc2ccccc2)C1 [TCMDC-123457] | -71.35
Fc1ccccc1COc1ccc(Nc2ncnc3ccc(-c4nnc(C(F)(F)F)o4)cc23)cc1Cl [TCMDC-138161] | 24.13
